Assay results published in PubChem BioAssay (NCATS).
Calls of active or inactive are those of the source. Calls come from the whole dose curve.

Experiment: qHTS drug screen for cell cycle checkpoint inhibitors in PARPi-resistant BRCA-mutant ovarian cancer cell lines. (AID 1963452)
Conditions: PEO1/OlaR viability, CellTiter-Glo luminescence, 96 h, stronger effect = lower value
Text: Women's Malignancies Branch, Center for Cancer Research (CCR),
National Cancer Institute (NCI), National Institutes of Health (NIH), Bethesda, MD
Poly (ADP-ribose) polymerase inhibitors (PARPis) have changed the treatment paradigm in breast cancer gene (BRCA) - mutant high-grade serous ovarian carcinoma (HGSC). However, most patients eventually develop resistance to PARPis, highlighting an unmet need for improved therapeutic strategies. Using high-throughput drug screens, we identified ataxia telangiectasia and rad3-related protein/checkpoint kinase 1 (CHK1) pathway inhibitors as cytotoxic and further validated the activity of the CHK1 inhibitor (CHK1i) prexasertib in PARPi-sensitive and -resistant BRCA-mutant HGSC cells and xenograft mouse models. CHK1i monotherapy induced DNA damage, apoptosis, and tumor size reduction. We then conducted a phase 2 study (NCT02203513) of prexasertib in patients with BRCA-mutant HGSC. The treatment was well tolerated but yielded an objective response rate of 6% (1 of 17; one partial response) in patients with previous PARPi treatment. […] BRCA reversion mutation in previously PARPi-treated BRCA-mutant patients was not associated with resistance to CHK1i.
Among others, 1082 oncology drugs, both approved and investigational, were prioritized based on their status in clinical trial development. […] Drugs with average Z-AUC values less than -1.0 in all three cell lines were classified as "hits" resulting in 151 oncology drug hits. The screen also confirmed cross-resistance between olaparib and other PARPis (rucaparib, niraparib, and talazoparib) in PARPi-resistant PEO1/OlaR and PEO4.
[1] G. L. Lin, K. M. Wilson, M. Ceribelli, B. Z. Stanton, P. J. Woo, S. Kreimer, E. Y. Qin, X. Zhang, J. Lennon, S. Nagaraja, P. J. Morris, M. Quezada, S. M. Gillespie, D. Y. Duveau, A. M. Michalowski, P. Shinn, R. Guha, M. Ferrer, C. Klumpp-Thomas, S. Michael, C. McKnight, P. Minhas, Z. Itkin, E. H. Raabe, L. Chen, R. Ghanem, A. C. Geraghty, L. Ni, K. I. Andreasson, N. A. Vitanza, K. E.Warren, C. J. Thomas, M. Monje, Therapeutic strategies for diffuse midline glioma from high-throughput combination drug screening. Sci. Transl. Med. 11, (2019).
[2] T. M. Yamamoto, A. McMellen, Z. L. Watson, J. Aguilera, R. Ferguson, E. Nurmemmedov, T. Thakar, G. L. Moldovan, H. Kim, D. M. Cittelly, A. M. Joglar, E. P. Brennecke, H. Wilson, K. Behbakht, M. J. Sikora, B. G. Bitler, Activation of Wnt signaling promotes olaparib resistant ovarian cancer. Mol. Carcinog. 58, 1770 - 1782 (2019).
PROTOCOL TABLE (as described by Inglese J, Shamu CE and Guy RK. 2007)
SEQUENCE No. (e.g., 1, 2, 3, etc.); […] (e.g., Cells, Incubation, Reagent, etc.); VALUE; DESCRIPTION.
1; Compounds; 20nL; 1536-well white tissue culture-treated plates.
2; Cells; 5 uL; PEO1, PEO4, and PEO1/OlaR cells at 600 cells per well.
3; Incubation; 96 hr; 37C, 95% humidity, 5% CO2.
4; Reagent; 3 uL; CellTiter-Glo (Promega).
5; Incubation; 15 min; room temperature.
6; Detection; Luminescence, PHERAstar (BMG Labtech) plate reader.
NOTES (numbers refer to Sequence numbers above)
1. MIPE 5.0 compounds were acoustically dispensed by Echo Acoustic Liquid Handler (Beckman Coulter Life Sciences). Each compound was plated at an 11-point concentration range with 1:3 dilution. Bortezomib, a proteasome inhibitor (final concentration, 20 uM), was used as a positive.
2. PEO1, PEO4, and PEO1/OlaR were trypsinized and dispensed in 5 uLof growth medium using a Multidrop Combi dispenser at a density of 600 cells per well to allow compounds to be present during the exponential growth phase.
3. Plates were incubated for 96 hours at standard incubator conditions and covered by a stainless steel gasketed lid to prevent evaporation.
4. Three microliters of CellTiter-Glo (Promega) were added to each well.
5. Plates were incubated at room temperature for 15 min with a stainless-steel lid in place.
6. Luminescence readings were taken using PHERAstar (BMG Labtech). […]

[1] = measured here: PEO1 parental Z-AUC

| SMILES | Z-AUC | Z-AUC [1] | Z-AUC (measured here: PEO4 Z-AUC) |
| --- | --- | --- | --- |
| C[C@@H]1C[C@@H]([C@H](O)CC2CC(=O)NC(=O)C2)C(=O)[C@@H](C)C1 | 0.13 (inactive) | -0.0615 | 0.0418 |
| COc1ccc(C(=O)N2CCCC2=O)cc1 | -0.603 (inactive) | 0.111 | -0.65 |
| O=C(O)c1nn(Cc2ccc(Cl)cc2Cl)c2ccccc12 | 0.664 (inactive) | 0.662 | 0.605 |
| C#C[C@]1(O)C=C[C@H]2[C@@H]3CCC4=CC(=O)CC[C@@H]4[C@H]3CC[C@@]21CC | 1.19 (inactive) | 1.82 | 1.32 |
| C[C@@H]1CC[C@H]2[C@@H](C)C(=O)O[C@@H]3O[C@@]4(C)CC[C@@H]1[C@]32OO4 | 1.33 (inactive) | 0.931 | 1.15 |
| C[C@@H]1O[C@@H](O[C@@H]2C=C3CC[C@@H]4[C@H](CC[C@]5(C)[C@@H](c6ccc(=O)oc6)CC[C@]45O)[C@@]3(C)CC2)[C@H](O)[C@H](O)[C@H]1O | -2.1 (inactive) | -2.52 | -2.14 |
| C[C@]12CC[C@H](O)CC1=CC[C@@H]1[C@@H]2CC[C@]2(C)C(=O)CC[C@@H]12 | 1.09 (inactive) | 0.516 | 0.608 |
